Rows were chosen to be rich in hits. Some 12% of all compounds tested hit in one or more screens of this group.
Lassa entry inh: blocks Lassa virus binding to or entry into cells | Lassa virus pseudotype entry inhibition, cell reporter | Potency, µM (highest dose often 37.9 µM), usual class: inhibitors | actives 1.2% (n = 300,000) | AID 540256; calls by dose curve; tested in HEK293 cells; further: nearly all actives have a fitted effect of over 50% in size
Marburg entry inh: inhibitors of Marburg virus binding or cell entry; Marburg virus pseudotyped entry inhibition, cell reporter; Potency, µM (top dose mostly 37.8 µM), actives largely listed as inhibitors; actives 1.8% (n = 300,000); calls by dose curve; tested in HEK293 cells
Cycloheximide cs: affects cycloheximide protein synthesis inhibition readout, counter-screen. cell reporter, cycloheximide protein synthesis inhibition counterscreen. max response, %. actives 12% (n = 300,000). AID 2314; in the data active means max response mostly above about 13%, no sharp cut-off; inactive means mostly below about 14%; further: read at 38.3 µM for the half of the compounds with a filed dose
Shiga inhibitor: blocks Shiga toxin action in Vero cells; Vero cells, Shiga toxin protein synthesis inhibition reporter; inhibition, % at 38.7 µM; actives 9.2% (n = 290,000); AID 2315; in the data active means inhibition mostly above about 28%, no sharp cut-off; inactive means mostly below about 43%
Large screens that a line does not name were inactive.

O=C(CSc1nnc(NC(=O)c2ccccc2)s1)NCc1ccco1	Lassa entry inh inconclusive, Marburg entry inh inconclusive, Cycloheximide cs 40, Shiga inhibitor 41
O=C(NCc1ccc(Cl)cc1)Nc1ccc(F)cc1	Cycloheximide cs 49 (no result: Lassa entry inh, Marburg entry inh)
COc1ccccc1CNC(=O)Cn1cccc1C(=O)c1ccccc1C	Marburg entry inh inconclusive, Cycloheximide cs 43, Shiga inhibitor 46
COc1cc(-n2c(=O)c3ccccc3n(CC(=O)c3ccc(F)cc3)c2=O)cc(OC)c1OC	Marburg entry inh inconclusive
Cc1cc(C(=O)CN2C(=O)C3CC=CCC3C2=O)c(C)n1-c1ccccc1 (stereo not drawn)	Lassa entry inh inconclusive, Marburg entry inh inconclusive, Cycloheximide cs 58, Shiga inhibitor 111
CN(C)CCCN(C(=O)c1ccco1)c1nc2cc3c(cc2s1)OCO3	Cycloheximide cs 12 (no result: Lassa entry inh, Marburg entry inh)
CCCCCSc1cc(O)c(C(CNC)C(C)C)cc1OC (stereo not drawn)	Lassa entry inh inconclusive, Marburg entry inh 18.4µM
O=C(OCc1ccccc1)/C(=C/c1ccccc1Cl)NC(=O)c1ccco1	Marburg entry inh inconclusive
CSc1nnc2c3ccccc3n(Cc3ccccc3)c2n1	none
Cc1cc(C(=O)Nc2cccc([N+](=O)[O-])c2C)cs1	Cycloheximide cs 26 (no result: Lassa entry inh, Marburg entry inh)
COc1ccccc1C(=O)CC(=O)c1ccccc1	Cycloheximide cs 68, Shiga inhibitor 85 (no result: Lassa entry inh, Marburg entry inh)
COc1ccc(CCNC(=O)COc2nncc3ccccc23)cc1	Marburg entry inh inconclusive
NS(=O)(=O)c1c(Sc2ccccc2C(=O)O)ccc2ccccc12	Cycloheximide cs 30 (no result: Lassa entry inh, Marburg entry inh, Shiga inhibitor)
N#C/C(=C/c1ccc(N2CCOCC2)o1)C(=O)Nc1ccccc1	Cycloheximide cs 35.8, Shiga inhibitor 75.7
CCS(=O)(=O)Nc1ccc(C2=NN(S(C)(=O)=O)C(c3cccs3)C2)cc1 (stereo not drawn)	Lassa entry inh inconclusive, Cycloheximide cs 21
CN(C)CCCCOc1ccccc1F	none
COc1ccc(NC(=O)CSc2oc(-c3ccco3)nc2S(=O)(=O)c2ccc(Br)cc2)c(OC)c1	none (no result: Cycloheximide cs, Shiga inhibitor)
CCc1ccc(NC(=O)NCCCN2CCCC2=O)cc1	Cycloheximide cs 28, Shiga inhibitor 31 (no result: Lassa entry inh, Marburg entry inh)
C/C(=N/NC(=O)c1cccs1)c1ccc(NC(=O)COc2ccc(Cl)cc2)cc1	Lassa entry inh 10µM, Marburg entry inh inconclusive, Cycloheximide cs 36, Shiga inhibitor 79
COc1ccc(/C=N/NC(=O)c2ccccc2Cl)cc1CSc1nc2ccccc2s1	Lassa entry inh 13µM, Marburg entry inh inconclusive
Cc1ccc(OCC(=O)N2CCC(C)CC2)c([N+](=O)[O-])n1	none (no result: Cycloheximide cs, Shiga inhibitor)
Cc1ccc2c(CC(=O)Nc3ccc(N4CCN(C)CC4)cc3C)coc2c1	Lassa entry inh inconclusive, Marburg entry inh inconclusive, Cycloheximide cs 18
CC(=O)Nc1nc(-c2ccc3c(c2)CCO3)cs1	Cycloheximide cs 29, Shiga inhibitor 74 (no result: Lassa entry inh, Marburg entry inh)
COc1ccc(-n2nc(C(=O)NCC(=O)N3CCOCC3)c3ccccc3c2=O)c(OC)c1	none
N#C/C(=C\c1cccc(O)c1)c1nc2ccccc2o1	Lassa entry inh inconclusive, Cycloheximide cs 58.6, Shiga inhibitor 85.2
COCCCNC(=S)Nc1cc2oc3ccccc3c2cc1OC	Marburg entry inh inconclusive, Cycloheximide cs 10.7
O=C(CN1C(=O)S/C(=C\c2ccccc2)C1=O)NNC(=O)c1ccccc1O	Lassa entry inh inconclusive
FCCCOc1ccc(-c2nccc(-c3ccc(F)cc3)n2)cc1	none
O=C(C1COc2ccccc2O1)N1CCc2ccccc2C1 (stereo not drawn)	Marburg entry inh inconclusive, Cycloheximide cs 28.6, Shiga inhibitor 59.7
COc1ccc(C(=O)OCC(=O)N2CCCC2=O)c(OC)c1	Cycloheximide cs 32.7, Shiga inhibitor 75.1
Cc1nnc(SCC(=O)Nc2ccc(S(N)(=O)=O)cc2)n(N)c1=O	none (no result: Cycloheximide cs, Shiga inhibitor)
CC(C)CON=C1C[C@@H](O)[C@@H](O)[C@@H]2[C@H]3C(=O)N(C[C@@H]4CCCO4)C(=O)[C@@H]3CC[C@@H]12	none (no result: Lassa entry inh, Cycloheximide cs, Shiga inhibitor)
O=C(O/N=C(\c1ccccc1)c1ccccn1)c1ccc(Cl)c(Cl)c1	none
COc1ccc(OC)c(S(=O)(=O)NCc2csc(-c3ccccc3)n2)c1	none
CC1=C(C(=O)N2CCCC(N3CCN(c4cccc(C(F)(F)F)c4)CC3)C2)OCCO1 (stereo not drawn)	none
COc1ccc(-n2ncc(C(C)NS(=O)(=O)c3cccs3)c2C)cc1 (stereo not drawn)	Lassa entry inh inconclusive
CCC1CCCCN1C(=O)Nc1cc(Cl)ccc1OC (stereo not drawn)	none
Cc1ccccc1CN1CCC(n2nccc2NC(=O)c2ccc3c(c2)OCO3)CC1	Shiga inhibitor 34 (no result: Lassa entry inh, Marburg entry inh)
CCCOc1cccc(C(=O)Nc2cccc3ncccc23)c1	none
COc1ccc(/C=C/c2nc(-c3ccccc3O)n(-c3ccccc3)n2)cc1	none
C=CCn1c(SCC(=O)N2CC(=O)Nc3ccccc32)nc2scc(-c3cccs3)c2c1=O	Lassa entry inh 15µM, Marburg entry inh inconclusive
O=S1(=O)c2cccc3cccc(c23)N1Cc1ccc(-c2nnco2)cc1	Lassa entry inh inconclusive, Marburg entry inh inconclusive
Cc1nc2ccccc2nc1SCC(=O)c1ccccc1	Marburg entry inh inconclusive
CCOC(=O)CC1COCCN1C(=O)c1cc(COc2ccc(F)cc2Cl)on1 (stereo not drawn)	Cycloheximide cs 39, Shiga inhibitor 61
COc1cccc(C(=O)NN=C2CCCC2)c1	Cycloheximide cs 38.4, Shiga inhibitor 66.8

Screens: PubChem BioAssay, National Center for Advancing Translational Sciences (NCATS)
